A selection: hits, their analogues and other compounds. The true share with any hit is near 19%.
IL1B secr inh = inflammasome signaling inhibition, IL-1 beta readout. THP-1 LPS/ATP IL-1B secretion, AlphaLISA, 16 h; hits give low values. activity change, % at 57.5 µM. 4.7% of 360,000 active; in the data active = activity change below about -50%; inconclusive = mostly about -30% to -49%
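THP-1 cells pretreated 1 hr with compounds (up to 57.5 uM final), then stimulated with LPS (250 ng/mL final) plus ATP (1.25 mM final); secreted IL-1B measured by AlphaLISA after 16 hr, decreased signal indicating inhibition.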
HT1080 IDH1KD tx = toxicity to HT-1080 IDH1 knockdown cells (counter line). HT-1080 IDH1 knockdown viability, ATP luminescence, 48 h. Potency, µM (top dose mostly 46.1 µM), usual class: cytotoxic. 2% of 360,000 active
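Luminescent ATP read-out (CellTiter-Glo, 10 min at room temperature) after 48 h compound exposure at 37 °C gave viability of IDH1-knockdown HT-1080 cells. Activity was normalised to DMSO and cell-free wells, then fitted as concentration-response curves.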
HT1080-NT tox = kills 2HG-producing HT-1080-NT fibrosarcoma cells | HT-1080-NT fibrosarcoma viability, CellTiter-Glo ATP luminescence, 48 h | Potency, µM (top dose mostly 46.1 µM), hits mostly cytotoxic | 1.6% of 360,000 active;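 also: NT is the 2HG producing partner of a matched IDH1 knockdown line; nearly all actives have a fitted effect of over 55% in size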
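Fibrosarcoma NT cells, 750 per well in 5% FBS RPMI, were exposed to compound for 48 hours. Viability: CellTiter-Glo luminescence.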
DT40 TDP1 no CPT = qHTS for Inhibitors of human tyrosyl-DNA phosphodiesterase 1 (TDP1): qHTS in cells in absence of CPT; DT40 Tdp1-/- hTDP1 cells, no CPT, ATP luminescence, 48 h; Potency, µM (top dose mostly 46.2 µM), actives largely listed as inhibitors; 15% of 420,000 active; AID 686978, 2013; also: nearly all actives have a fitted effect of over 55% in size
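No-CPT arm: Tdp1-/-;hTDP1 DT40 cells (400/well) plus compounds, incubated ≥48 hr at 37 °C. Readout CellTiter-Glo luminescence.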
TDP1 cell CPT = DT40-hTDP1 cell growth loss with CPT; chicken DT40 Tdp1-/-;hTDP1 cells + 20 nM CPT, ATP luminescence, 48 h; Potency, µM (titrated, usually from 46.2 µM), most hits filed as inhibitors; 12% of 420,000 active; AID 686979; also: nearly all actives have a fitted effect of over 55% in size
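Chicken DT40 Tdp1-/- cells complemented with human TDP1, 400 cells/well, exposed to compounds plus 20 nM camptothecin for at least 48 h at 37 C; viability read as ATP content by CellTiter-Glo luminescence.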
Hits are given with their value; 0 = inactive; ? = inconclusive; - = not tested or not shown; [ ] = dose if it differs, or a comment. Unless noted, calls follow the shape of the dose curve; as a rule, active = well fitted curve in the direction sought with a large enough effect; inconclusive = small, poorly fitted or top-dose-only effect, or another doubt; inactive = no such curve, though single readings can be large; an effect the other way counts as inactive or inconclusive.

SMILES	IL1B secr inh	HT1080 IDH1KD tx	HT1080-NT tox	DT40 TDP1 no CPT	TDP1 cell CPT
Cc1ccc(Cn2c(=O)n(Cc3ccccc3)c(=O)c3c(C)c(C)sc32)cc1	-	-	-	0	0
COc1ccccc1N(C)S(=O)(=O)c1ccc(C(=O)Nc2ccncc2)cc1	0	0	0	18.4µM	?
O=C(Nc1cccc(O)c1)C1CC(c2ccc(Cl)cc2)=NO1 (stereo unspecified)	0	0	0	0	0
CCCCN=CC1=C(O)C(C(=O)OC)C(C)(C)CC1=O (stereo unspecified)	0	0	0	0	0
O=C1C(=O)N(CCCN2CCOCC2)C(c2ccc([N+](=O)[O-])cc2)/C1=C(/O)c1ccc2c(c1)OCO2 (stereo unspecified)	0	0	0	0	0
Cc1cc(CN(C)Cc2ccc(OCC(O)CN(C)Cc3ccccc3)cc2)on1 (stereo unspecified)	0	0	0	?	0
CCN(CC(=O)NCc1ccc(F)cc1)C(=O)/C=C/c1ccc(S(=O)(=O)N(CC)CC)cc1	0	4.61µM	16.4µM	20.6µM	23.1µM
O=C(CN1C(=O)C(=O)N(Cc2ccccc2)C1=O)Nc1ccc(F)c(Cl)c1	0	0	0	0	0
O=C(/C=C/c1ccco1)Nc1cccc2cccnc12	0	0	0	0	0
CCc1cccc(NC(=O)CCn2c(=O)c3cccn3c3cccnc32)c1	-	-	-	0	0
COc1ccc2[nH]c3c(c2c1)CCN1C(=O)C(CC(=O)NCc2ccc(OC)c(OC)c2)C[C@H](C(=O)N2CCOCC2)[C@@]31CCC1CCCC1 (stereo partly specified)	0	0	0	?	?
O=C(CCC(=O)c1cccs1)NCc1ccccc1Cl	0	0	0	0	0
O=C(N/N=C/c1ccc[nH]1)c1cccnc1	0	0	0	6.51µM	14.6µM
CS(=O)(=O)NCCCc1ccccc1	0	0	0	0	0
COc1ccc(S(=O)(=O)N2CCN(C(=O)CCNC(=O)c3ccccc3Cl)CC2)cc1	0	0	0	0	0
Cc1c(CN2CCC(Oc3ccc(C(=O)N4CCCCC4)cc3)CC2)cnn1C	0	0	0	0	0
CCOC(=O)C1(CCCc2ccccc2)CCN(C(=O)c2cncs2)CC1	0	0	0	23.1µM	18.4µM
CNS(=O)(=O)c1ccc(NC(=O)Nc2cccc(F)c2)cc1	0	0	0	0	0
O=C(/C=C/c1ccccc1Cl)N1CCCN(C(=O)/C=C/c2ccccc2Cl)CC1	0	0	0	21µM	18µM
Cc1ccc([N+](=O)[O-])cc1S(=O)(=O)Nc1cccc(S(=O)(=O)NC2=NCCC2)c1	0	0	0	0	0
O=C(O)/C=C/C(=O)Nc1cccc2c1-c1ccccc1C2=O	0	?	?	?	?
CCOc1ccc(C(=O)Nc2ccc(N3CCN(C(=O)c4ccco4)CC3)cc2)cc1Br	0	0	0	?	0
COc1cccc(NC(=O)CSc2nc3c(oc4ccccc43)c(=O)n2Cc2ccco2)c1	-	-	-	9.2µM	9.2µM
COc1ccccc1NC(=S)NCCc1ccccc1	0	0	0	20.6µM	0
CN(c1ccccc1)S(=O)(=O)c1cccc(NC(=O)c2cncc(Br)c2)c1	0	?	0	?	?
SMILES	IL1B secr inh	HT1080 IDH1KD tx	HT1080-NT tox	DT40 TDP1 no CPT	TDP1 cell CPT
O=C(NCc1cccnc1)c1cc(Sc2ccc(F)cc2F)nc2ccccc12	?	0	0	21µM	23µM
CCN1CCN(S(=O)(=O)c2ccc(Cl)c(C(=O)N(C)CCOc3ccc(Cl)cc3)c2)CC1	0	?	?	15µM	18µM
CCCC1CC(=O)NC1(C(=O)OCC)C(=O)OCC (stereo unspecified)	0	0	0	0	0
Cc1c(CCNC(=O)C(C)(C)C)sc2nc(-c3ccc(F)cc3)nn12	-	-	-	26µM	?
CCc1ccc(Nc2n[n+](-c3ccccc3)c(-c3c(Cl)cccc3Cl)s2)cc1	-91.8	?	20.6µM	14.6µM	23.1µM
O=C(NCC(c1ccco1)N1CCCC1)c1sc2ccccc2c1Cl (stereo unspecified)	0	0	0	20.6µM	?
COc1ccc(CNC(=O)OC2CC3CC2[C@H]2CCCCN2C3=O)cc1 (stereo partly specified)	0	0	0	0	0
O=C(CSc1nnc(-c2ccc(Br)cc2)n1-c1ccccc1)c1ccccc1	-	-	-	4.11µM	7.31µM
Cc1ccc(O)c(-c2cc(-c3ccc(F)cc3)no2)c1	0	0	0	0	0
COc1cc(C(=O)N2c3ccccc3CCC2C)cc(OC)c1OC (stereo unspecified)	0	?	0	9.2µM	18.4µM
CS(=O)(=O)N(CC(=O)Nc1cccc(Cl)c1Cl)c1ccccc1	0	0	0	?	?
COc1ccccc1CNC(=O)Cn1cc(Br)ccc1=O	0	0	0	0	0
CCN1CCN(CCCNC(=O)c2cc3cc4ccc(OC)cc4nc3o2)CC1	-85	0	0	?	0
COc1ccc(CCNS(=O)(=O)c2ccc(N3CCCCS3(=O)=O)cc2)cc1	-	-	-	20.6µM	23.1µM
CCNc1ncc2nc(-c3cccs3)c(=O)n(Cc3cccc(OC)c3)c2n1	-	-	-	0	0
Cc1ccc(NC(=O)CN2C(=O)CCSc3ccc(S(=O)(=O)N4CCCC4)cc32)cc1	0	0	0	?	0
O=C(CCCn1c(=O)c2cccn2c2cccnc21)NCCc1ccc(Cl)cc1	0	0	0	23µM	21µM
O=C(NCc1ccccc1)c1cc(C2CCCCN2S(=O)(=O)c2ccccc2)on1 (stereo unspecified)	0	0	0	26µM	?
CC(C)C(c1nnnn1Cc1ccccc1)N1CCN(Cc2ccco2)CC1 (stereo unspecified)	0	0	0	0	0
CCC(Sc1nnc(C)n2c1cc1occc12)C(=O)Nc1ccccc1F (stereo unspecified)	-	-	-	26µM	21µM
COC(=O)c1ccc(-c2cc3onc(-c4ccccc4)c3c(=O)n2C)cc1	0	0	0	?	23.1µM
Nc1ccc(-c2nc3ccc(-c4nc5ccccc5o4)cc3[nH]2)cc1	0	0	0	8.2µM	15µM
CSc1ccc(CN2CCC(C)(Oc3ccc(F)cc3)C2)cc1 (stereo unspecified)	0	0	?	?	?
CN1CCN(C(=S)NC(=O)c2ccccc2Cl)CC1	0	0	0	0	0
O=c1c2ccccc2c2ccccc2c(=O)n1Cc1ccc2c(c1)OCO2	0	0	0	?	?
Cc1ccc(CC(=O)NCCCc2ccccc2)cc1	0	0	0	0	0
CCC(=O)Nc1cccc2cccnc12	0	0	0	0	0
CCn1c(=O)cc(SCC(=O)NCCc2ccc(Cl)cc2)c2ccccc21	-	-	-	?	0
